The inhibition is the drop in the measured response relative to a control, in per cent.

A number with no mark means an inactive call. For some of these results: Entries with a potency or affinity are not part of this list. The source made the active and inactive calls. Unless noted, how the calls were made is not given here.

Assay [1] is described as follows: antimalarial activity against Dd2 strain (AID 2302;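 active means growth inhibition above 50% at the single 2 µM test dose, taken to imply half-maximal potency below 2 µM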;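 further: 0% = DMSO untreated growth and 100% = chloroquine plus artemisinin killed control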). Conditions: P. falciparum Dd2 in RBCs, LDH growth readout, 72 h; at 2 µM; stronger effect = higher value.
Assay [2] is described as follows: HepG2 cytotoxicity, primary screen, cytotoxicity control for P. falciparum antimalarial project, cell-based, ATP luminescence (AID 2303;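 active means inhibition above 50%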;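 further: 0% = DMSO wells and 100% = digitonin-killed cells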). Conditions: HepG2 viability, 24-48 h, at 10 µM, stronger effect = higher value.
The target of assay [3] is L-lactate dehydrogenase (Plasmodium falciparum (isolate CDC / Honduras)) (UniProt Q27743). Kind of assay: PfLDH activity inhibition – cell lysate, 3D7 strain, counter-screen for P. falciparum growth inhibition project (AID 2304).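 Further: 0% = vehicle and 100% = reference inhibitor.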 The conditions noted are these: P. falciparum 3D7 crude extract, LDH APAD/NBT absorbance; at 2 µM; stronger effect = higher value.
Chain of L-lactate dehydrogenase (Plasmodium falciparum (isolate CDC / Honduras)) (Q27743 whole entry, looked up): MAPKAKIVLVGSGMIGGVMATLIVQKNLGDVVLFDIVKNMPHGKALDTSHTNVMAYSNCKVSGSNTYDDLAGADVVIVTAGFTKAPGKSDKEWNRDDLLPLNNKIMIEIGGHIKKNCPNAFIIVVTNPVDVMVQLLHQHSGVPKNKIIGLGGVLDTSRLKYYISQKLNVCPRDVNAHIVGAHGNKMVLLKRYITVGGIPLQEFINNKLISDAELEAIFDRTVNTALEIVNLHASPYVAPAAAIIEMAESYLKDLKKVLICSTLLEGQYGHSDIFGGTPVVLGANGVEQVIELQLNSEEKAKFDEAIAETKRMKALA
Assay [4] in a line: inhibition of 3D7 malaria parasite growth – strain 3D7 (AID 2306).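 Further: 0% = DMSO wells and 100% = chloroquine plus artemisinin control wells.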 Conditions: P. falciparum 3D7 erythrocytic growth, LDH absorbance, 72 h; at 2 µM; stronger effect = higher value.
The target of assay [5] is Calcium-dependent protein kinase 1 (Plasmodium falciparum (isolate 3D7)) (UniProt P62344). The assay is described as follows: PfCDPK1 kinase inhibitors, biochemical, TCAMS library (AID 1159585; cut-off not given, nearly all actives have IC50 up to about 0.98 µM;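 further: inhibitors leave more ATP so luminescence rises with inhibition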). The conditions noted are these: recombinant PfCDPK1, Kinase-Glo ATP depletion luminescence.
Chain of Calcium-dependent protein kinase 1 (Plasmodium falciparum (isolate 3D7)) (P62344 whole entry, looked up): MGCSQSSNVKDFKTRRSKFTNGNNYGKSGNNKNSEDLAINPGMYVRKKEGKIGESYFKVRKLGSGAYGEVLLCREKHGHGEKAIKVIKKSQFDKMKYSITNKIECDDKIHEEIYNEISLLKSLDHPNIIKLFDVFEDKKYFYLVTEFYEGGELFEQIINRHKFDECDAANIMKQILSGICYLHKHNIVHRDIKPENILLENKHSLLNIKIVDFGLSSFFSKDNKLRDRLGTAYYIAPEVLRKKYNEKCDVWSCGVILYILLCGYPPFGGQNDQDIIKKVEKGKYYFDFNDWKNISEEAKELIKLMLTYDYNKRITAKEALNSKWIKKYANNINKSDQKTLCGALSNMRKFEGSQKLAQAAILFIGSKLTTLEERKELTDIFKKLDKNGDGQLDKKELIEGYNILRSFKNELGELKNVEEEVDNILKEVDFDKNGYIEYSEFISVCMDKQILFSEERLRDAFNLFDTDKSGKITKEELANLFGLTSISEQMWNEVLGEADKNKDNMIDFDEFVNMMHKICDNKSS
Assay [6] has as its target Plasmodium falciparum protein kinase 6 (PK6, PF3D7_1337100) (UniProt Q8IDW1). The assay is described as follows: PfPK6 kinase inhibitors, biochemical, TCAMS library (AID 1159586). The conditions noted are these: recombinant PfPK6, Kinase-Glo ATP depletion luminescence.
The target of assay [7] is Protein kinase 7 (PK7), Plasmodium falciparum 3D7 (PF3D7_0213400) (UniProt Q7YTF7). Kind of assay: inhibition of Plasmodium PK7 catalytic activity – biochemical, TCAMS antimalarial set, Kinase-Glo luminescence (AID 1159587). Conditions: recombinant PfPK7, Kinase-Glo ATP depletion luminescence. A general note: In Kinase-Glo more light means more ATP remaining.
Chain of Protein kinase 7 (PK7), Plasmodium falciparum 3D7 (PF3D7_0213400) (Q7YTF7 1-343): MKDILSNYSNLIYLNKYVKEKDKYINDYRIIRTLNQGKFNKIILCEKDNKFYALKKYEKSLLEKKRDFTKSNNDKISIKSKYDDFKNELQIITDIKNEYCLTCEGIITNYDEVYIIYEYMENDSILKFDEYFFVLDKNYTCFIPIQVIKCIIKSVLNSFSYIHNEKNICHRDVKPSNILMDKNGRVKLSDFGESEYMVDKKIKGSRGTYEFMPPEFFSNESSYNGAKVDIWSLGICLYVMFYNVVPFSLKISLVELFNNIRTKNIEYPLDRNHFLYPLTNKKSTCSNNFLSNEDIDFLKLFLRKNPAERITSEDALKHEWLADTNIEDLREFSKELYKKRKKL
The target of assay [8] is Calcium-dependent protein kinase 4 (Plasmodium falciparum (isolate 3D7)) (UniProt Q8IBS5). The assay is described as follows: PfCDPK4 kinase inhibitors, biochemical, TCAMS library (AID 1159588; cut-off not given, nearly all actives have IC50 up to about 0.91 µM). The conditions noted are these: recombinant PfCDPK4, Kinase-Glo ATP depletion luminescence.
Chain of Calcium-dependent protein kinase 4 (Plasmodium falciparum (isolate 3D7)) (Q8IBS5 whole entry, looked up): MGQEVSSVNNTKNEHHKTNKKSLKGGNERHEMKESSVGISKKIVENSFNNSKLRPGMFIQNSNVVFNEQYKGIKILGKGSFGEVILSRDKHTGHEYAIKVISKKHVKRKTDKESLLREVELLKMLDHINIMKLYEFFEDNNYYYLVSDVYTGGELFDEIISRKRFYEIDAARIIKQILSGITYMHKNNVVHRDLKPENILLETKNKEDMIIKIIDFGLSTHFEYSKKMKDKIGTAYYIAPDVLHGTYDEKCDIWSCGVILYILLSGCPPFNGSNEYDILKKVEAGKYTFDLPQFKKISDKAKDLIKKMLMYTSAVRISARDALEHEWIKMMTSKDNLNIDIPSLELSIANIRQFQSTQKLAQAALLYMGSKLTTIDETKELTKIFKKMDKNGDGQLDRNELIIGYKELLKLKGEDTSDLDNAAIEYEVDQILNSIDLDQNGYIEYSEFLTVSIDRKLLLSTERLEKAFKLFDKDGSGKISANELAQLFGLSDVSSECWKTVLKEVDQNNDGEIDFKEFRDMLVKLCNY

Chain of Plasmodium falciparum protein kinase 6 (PK6, PF3D7_1337100) (Q8IDW1 1-305): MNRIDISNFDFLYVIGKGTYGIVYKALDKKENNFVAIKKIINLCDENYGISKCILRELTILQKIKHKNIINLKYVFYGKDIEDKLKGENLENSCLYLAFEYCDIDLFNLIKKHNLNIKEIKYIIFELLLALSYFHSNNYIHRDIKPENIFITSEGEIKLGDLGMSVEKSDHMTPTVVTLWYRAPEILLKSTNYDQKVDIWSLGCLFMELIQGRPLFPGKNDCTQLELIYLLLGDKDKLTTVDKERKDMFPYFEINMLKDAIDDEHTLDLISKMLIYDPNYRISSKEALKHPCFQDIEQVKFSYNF

As for `Cc1cccc2[nH]c(-c3cccc(-c4ccc(NC(=O)C(=O)c5cccn5C)cc4)c3)nc12`, the growth inhibition was 46% in assay [1] and 101% (active) in assay [4]. In addition, the inhibition is 45% in assay [2] and -1% in assay [3]. Moreover, the result in assay [5], in assay [6], in assay [7] and in assay [8] was inactive.

As for `CC(C)(C)C1CCC(CC2=C(C(=O)O)c3ccccc3C2=O)CC1` (stereo not given), the growth inhibition was 56% (active) in assay [1] and 91% (active) in assay [4]. Moreover, the inhibition was -4% in assay [2] and -1% in assay [3]. For the same molecule, the result in assay [5], in assay [6], in assay [7] and in assay [8] was inactive.

`CN1CCN(S(=O)(=O)c2cccc(Nc3nccc(N(C)c4ccc5c(c4)nc(NC(=O)c4cccs4)n5C)n3)c2)CC1`: the growth inhibition is 59% (active) in assay [1] and 99% (active) in assay [4]. The inhibition in assay [2] was 25%; in assay [3], -6%. Also, the outcome in assay [5], in assay [6], in assay [7] and in assay [8] was inactive.

In the case of `COc1ccc(CN(C)CCOc2ccc(NC(=O)c3cccc4c(=O)cc(-c5ccccc5)[nH]c34)cc2)cc1OC`, the growth inhibition was 44% in assay [1] and 98% (active) in assay [4]. Further, the values for the inhibition in assay [2] and in assay [3] were 13% and -3%, respectively. In addition, the result in assay [5], in assay [6], in assay [7] and in assay [8] was inactive.

As to `CCOc1c(CNCCCNc2cc(=O)c3ccccc3[nH]2)cc(I)cc1C(C)(C)C`, the growth inhibition in assay [1] is 89% (active); in assay [4] it was 102% (active). The inhibition is 17% in assay [2] and -4% in assay [3]. Moreover, the outcome in assay [5], in assay [6], in assay [7] and in assay [8] was inactive.

In the case of `NC(=NC1CC1)c1ccc2nc(CCCCCc3nc4ccc(C(N)=NC5CC5)cc4[nH]3)[nH]c2c1`, the growth inhibition in assay [1] is 72% (active); in assay [4], 89% (active). For the same molecule, the inhibition in assay [2] was -3%; in assay [3] it was 2%. In addition, the outcome in assay [5], in assay [6], in assay [7] and in assay [8] was inactive.

In the case of `O=C(Nc1ccc(CCN2CCC(c3nc(COCC(F)(F)F)c(-c4ccccc4)o3)CC2)cc1)c1ccc(F)cc1`, the values for the growth inhibition in assay [1] and in assay [4] were 3% and 86% (active), respectively. The inhibition in assay [2] is 9%; in assay [3], 3%. The outcome in assay [5], in assay [6], in assay [7] and in assay [8] was inactive.

For `COc1ccc2c(NN=CC=Cc3ccccc3)cc(C)nc2c1`, the results for the growth inhibition in assay [1] and in assay [4] were 56% (active) and 99% (active), respectively. Also, the inhibition in assay [2] is 18%; in assay [3], 2%. Also, the result in assay [5], in assay [6], in assay [7] and in assay [8] was inactive.

For the molecule `O=C(Nc1ccc(Cl)c(C(F)(F)F)c1)NC1CCN(CCCCCNC(=O)[C@@H]2C[C@H]2c2ccc(Cl)c(Cl)c2)CC1`, the growth inhibition in assay [1] is 41%; in assay [4], 100% (active). The inhibition in assay [2] was 79% (active); in assay [3] it was -1%. The outcome in assay [5], in assay [6], in assay [7] and in assay [8] was inactive.

Consider `Cc1cc(NN=Cc2ccccc2F)c2ccccc2n1`, for which the growth inhibition in assay [1] was 81% (active); in assay [4] it was 101% (active). For the same molecule, the inhibition was 14% in assay [2] and 1% in assay [3]. The outcome in assay [5], in assay [6], in assay [7] and in assay [8] was inactive.

As for `Cc1[nH]c(C)c(-c2ccc(OCc3cc(F)cc(F)c3)nc2)c(=O)c1Cl`, the growth inhibition in assay [1] and in assay [4] was 97% (active) throughout. For the same molecule, the inhibition in assay [2] was 20%; in assay [3] it was -6%. In addition, the result in assay [5], in assay [6], in assay [7] and in assay [8] was inactive.

Take `O=C(c1cccs1)N1CCN(c2ccc([N+](=O)[O-])c(NC3CC3)c2)CC1`: the growth inhibition in assay [1] was 95% (active); in assay [4], 100% (active). For the same molecule, the values for the inhibition in assay [2] and in assay [3] were -5% and 2%, respectively. The outcome in assay [5], in assay [6], in assay [7] and in assay [8] was inactive.

Take `Cc1cc(Nc2nc(NCc3cccnc3)nc3ccccc23)n[nH]1`: the growth inhibition in assay [1] is 33%; in assay [4], 101% (active). Moreover, the figures for the inhibition in assay [2] and in assay [3] were 11% and 1%, respectively. For the same molecule, the result in assay [5], in assay [6], in assay [7] and in assay [8] was inactive.

`O=C(Nc1cccc(OC2CCN(Cc3ccc(F)cc3)CC2)c1)c1ccc(C(F)(F)F)cc1`: the values for the growth inhibition in assay [1] and in assay [4] were 6% and 94% (active), respectively. Besides, the inhibition in assay [2] is 28%; in assay [3] it was 3%. For the same molecule, the outcome in assay [5], in assay [6], in assay [7] and in assay [8] was inactive.

For `N#Cc1ccc(-c2ccc(C(=O)NCCCCN3CCC(c4cn(CCCO)c5ccccc45)CC3)cc2)cc1`, the growth inhibition was 56% (active) in assay [1] and 98% (active) in assay [4]. The inhibition was 31% in assay [2] and -2% in assay [3]. The result in assay [5], in assay [6], in assay [7] and in assay [8] was inactive.

As to `O=C(N[C@@H](Cc1ccccc1)[C@H](O)CNC1CCCc2ccccc21)c1cc(C2CCCC2)cc(N2CCCC2=O)c1` (stereo not given in full), the values for the growth inhibition in assay [1] and in assay [4] were 99% (active) and 97% (active), respectively. The inhibition was 31% in assay [2] and -7% in assay [3]. In addition, the outcome in assay [5], in assay [6], in assay [7] and in assay [8] was inactive.

Take `CCCCNC(=O)[C@@H](NC(=O)c1ccc(O)c(-c2ccc(Cl)c(Cl)c2)c1)C(C)C`: the figures for the growth inhibition in assay [1] and in assay [4] were 98% (active) and 97% (active), respectively. Besides, the inhibition was -4% in assay [2] and 2% in assay [3]. Moreover, the outcome in assay [5], in assay [6], in assay [7] and in assay [8] was inactive.

Take `COc1ccc(-c2ccc(CNC(=O)c3cccc(C#N)c3)c(F)c2)cc1CN1CCCN(C)CC1`: the growth inhibition in assay [1] was 30%; in assay [4] it was 99% (active). Besides, the inhibition in assay [2] is 8%; in assay [3], -4%. Further, the outcome in assay [5], in assay [6], in assay [7] and in assay [8] was inactive.

Consider `CCn1c(C2CCN(CCC3CCN(C(=O)/C=C/c4ccc(Cl)c(Cl)c4)CC3)CC2)nc2ccccc21`, for which the growth inhibition is 0% in assay [1] and 86% (active) in assay [4]. For the same molecule, the inhibition is 17% in assay [2] and 2% in assay [3]. In addition, the result in assay [5], in assay [6], in assay [7] and in assay [8] was inactive.

In the case of `CC(=O)Nc1cccc(C(=O)Nc2ccc(-c3ccc(-c4nc5c(C)cccc5[nH]4)s3)cc2)c1`, the growth inhibition is 20% in assay [1] and 93% (active) in assay [4]. The figures for the inhibition in assay [2] and in assay [3] were 94% (active) and 2%, respectively. The result in assay [5], in assay [6], in assay [7] and in assay [8] was inactive.

The values above are taken from PubChem BioAssay.
